PubChem BioAssay (NCI)
Compounds without any hit were thinned out: in the full panel of roughly 83,000, 20% have a hit.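 Single-dose data. Exposure time 48 hours. Values below 10 considered active.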 Unmarked numbers belong to inactive results. Active and inactive are the calls of the source.

Columns and labels:
Assay in all cases: NCI-60 one-dose screen, 48 h (100 = growth as untreated, 0 = no growth, -100 = all killed)
[1] = system: NCI-H23 lung; settings: 10 µM unless noted
[2] = system: NCI-H226 lung; settings: 10 µM unless noted
[3] = system: HOP-62 NSCLC; settings: 10 µM unless noted
[4] = system: NCI-H460 lung; settings: 10 µM unless noted
[5] = system: NCI-H522 lung; settings: 10 µM unless noted
[6] = system: A549/ATCC NSCLC; settings: 10 µM unless noted
[7] = system: 786-0 renal; settings: 10 µM unless noted
[8] = system: COLO 205 colon; settings: 10 µM unless noted
[9] = system: DU-145 prostate; settings: 10 µM unless noted
[10] = system: K-562 leukemia; settings: 10 µM unless noted
[11] = system: MALME-3M melanoma; settings: 10 µM unless noted
[12] = system: MDA-MB-231 breast; settings: 10 µM unless noted
[13] = system: RXF 393 renal; settings: 10 µM unless noted
[14] = system: SF-268 CNS; settings: 10 µM unless noted
[15] = system: SF-295 CNS; settings: 10 µM unless noted
[16] = system: SF-539 CNS; settings: 10 µM unless noted
[17] = system: UACC-257 melanoma; settings: 10 µM unless noted
[18] = system: M14 melanoma; settings: 10 µM unless noted
[19] = system: HOP-92 NSCLC; settings: 10 µM
[20] = system: NCI-H322M lung; settings: 10 µM unless noted

Q: With `COc1ccc(-c2nc3cc(Cl)c(Cl)cc3n2CC(=O)N=Nc2c(O)[nH]c3ccc(OC)cc23)cc1` as the molecule, how does the growth [1] read?
A: 38.7%

Q: And the growth [2]?
A: -38.3% (active)

Q: And the growth [3]?
A: 43.2%

Q: What about the growth [4] of the same molecule?
A: 56.1%

Q: What about the growth [5] of the same molecule?
A: 69.3%

Q: What about the growth [6] of the same molecule?
A: 59.8%

Q: And the growth [7]?
A: 82.5%

Q: What about the growth [8] of the same molecule?
A: 31.9%

Q: What about the growth [9] of the same molecule?
A: 5.81% (active)

Q: What about the growth [10] of the same molecule?
A: 49.2%

Q: What about the growth [11] of the same molecule?
A: 41.2%

Q: What about the growth [12] of the same molecule?
A: 52%

Q: And the growth [13]?
A: -29.8% (active)

Q: And the growth [14]?
A: 78.3%

Q: And the growth [15]?
A: 66.5%

Q: What about the growth [16] of the same molecule?
A: 47.2%

Q: What about the growth [17] of the same molecule?
A: 87.9%

Q: What about the growth [18] of the same molecule?
A: 56.8%

Q: With `Cn1ccnc1C(=O)/C=C/c1ccc(CNC(=O)c2ccc(Cl)cc2)cc1` as the molecule, how does the growth [1] read?
A: -7.45% (active)

Q: And the growth [2]?
A: 4.1% (active)

Q: What about the growth [3] of the same molecule?
A: 16.3%

Q: And the growth [4]?
A: -18.9% (active)

Q: What about the growth [19] of the same molecule?
A: 10.3%

Q: What about the growth [5] of the same molecule?
A: 7.07% (active)

Q: What about the growth [6] of the same molecule?
A: 8.09% (active)

Q: And the growth [7]?
A: 12.4%

Q: And the growth [8]?
A: 13.6%

Q: What about the growth [9] of the same molecule?
A: 10.2%

Q: What about the growth [10] of the same molecule?
A: 13.2%

Q: And the growth [11]?
A: 73.5%

Q: And the growth [12]?
A: 13.3%

Q: And the growth [14]?
A: 10.1%

Q: What about the growth [15] of the same molecule?
A: 13.8%

Q: And the growth [16]?
A: -26.7% (active)

Q: What about the growth [17] of the same molecule?
A: 67.9%

Q: How did the growth [1] turn out when `CCOc1ccc(C(=O)Nc2ncc(Cc3ccc(F)cc3)s2)cc1` was run?
A: 28.4%

Q: What about the growth [2] of the same molecule?
A: 40.1%

Q: And the growth [3]?
A: 33.7%

Q: And the growth [4]?
A: 7.15% (active)

Q: What about the growth [5] of the same molecule?
A: 10.8%

Q: And the growth [6]?
A: 33.6%

Q: And the growth [7]?
A: 39.3%

Q: What about the growth [8] of the same molecule?
A: -21.9% (active)

Q: What about the growth [9] of the same molecule?
A: 28.8%

Q: What about the growth [10] of the same molecule?
A: 9.95% (active)

Q: And the growth [11]?
A: 63.6%

Q: And the growth [12]?
A: 36%

Q: And the growth [13]?
A: 1.11% (active)

Q: What about the growth [14] of the same molecule?
A: 53.6%

Q: And the growth [15]?
A: 4.39% (active)

Q: And the growth [16]?
A: 1.96% (active)

Q: And the growth [17]?
A: 77.7%

Q: What about the growth [18] of the same molecule?
A: 15.4%

Q: Which results are given for `COc1cc(-c2nn(C(C)(C)C)cc2-c2ccnc(NCCCNS(=O)(=O)c3ccccc3)n2)ccc1Cl`?
A: growth [1]: 74.4%; growth [2]: 66%; growth [3]: 72.8%; growth [4]: 71.1%; growth [19]: 71.9%; growth [6]: 51.4%; growth [7]: 77.7%; growth [8]: 101%; growth [9]: 67.2%; growth [10]: 40.7%; growth [11]: 84%; growth [12]: 49.3%; growth [13]: -1.53% (active); growth [14]: 58.2%; growth [15]: 83.1%; growth [16]: 83.7%; growth [17]: 95.1%; growth [18]: 96.1%

Q: Which growth [1] does the source give for `CNC(=O)c1cc(Oc2ccc3nc(NC(=O)c4cccc(OC(F)(F)F)c4)sc3c2)ccn1` here?
A: 82.8%

Q: What about the growth [2] of the same molecule?
A: 26.5%

Q: What about the growth [20] of the same molecule?
A: 92.6%

Q: What about the growth [4] of the same molecule?
A: 75.1%

Q: What about the growth [5] of the same molecule?
A: 60.3%

Q: And the growth [6]?
A: 77.5%

Q: And the growth [7]?
A: 50.4%

Q: What about the growth [8] of the same molecule?
A: 106%

Q: And the growth [9]?
A: 75.4%

Q: And the growth [10]?
A: 61.8%

Q: What about the growth [11] of the same molecule?
A: 76.8%

Q: What about the growth [12] of the same molecule?
A: 76.1%

Q: And the growth [13]?
A: -1.69% (active)

Q: What about the growth [14] of the same molecule?
A: 81.8%

Q: And the growth [15]?
A: 77.8%

Q: And the growth [16]?
A: 63.9%

Q: And the growth [17]?
A: 77.6%

Q: What about the growth [18] of the same molecule?
A: 93.9%

Q: Which results are given for `Oc1[nH]c2ccccc2c1Nn1c(N=N/C=c2/ccc3c(c2)C=NN=3)n[nH]c1=S`?
A: growth [1]: 89.6%; growth [2]: 93.9%; growth [3]: 75.6%; growth [4]: 110%; growth [19]: 76.6%; growth [6]: 99.9%; growth [7]: 96.7%; growth [8]: 30.9%; growth [9]: 99.1%; growth [10]: 101%; growth [11]: 109%; growth [12]: 75.6%; growth [13]: 85.4%; growth [14]: 96.9%; growth [15]: 106%; growth [16]: 94%; growth [17]: 110%; growth [18]: 106%

Q: Which results are given for `NC(N)=Nc1ccc(Nc2cccc(Oc3ccc(Cl)c(C(F)(F)F)c3)c2)cn1`?
A: growth [1]: 32%; growth [2]: 36.5%; growth [20]: 52.9%; growth [4]: -71.3% (active); growth [5]: 18%; growth [6]: 19.9%; growth [7]: 54.3%; growth [8]: -48.7% (active); growth [9]: 38.3%; growth [10]: -48.8% (active); growth [12]: 47.5%; growth [13]: 56.6%; growth [14]: 53.6%; growth [15]: 23.8%; growth [16]: 78.5%; growth [17]: 31.9%; growth [18]: 41.2%

Q: Which growth [1] does the source give for `Cc1cc(-c2ccc(Cl)cc2)n(Cc2nnc(SCC(=O)Nc3ccc(S(N)(=O)=O)cc3)n2C2CCCCC2)n1` here?
A: 99.4%

Q: What about the growth [2] of the same molecule?
A: 93.5%

Q: And the growth [20]?
A: 97.2%

Q: What about the growth [4] of the same molecule?
A: 105%

Q: And the growth [5]?
A: 99.8%

Q: What about the growth [6] of the same molecule?
A: 98.4%

Q: What about the growth [7] of the same molecule?
A: 108%

Q: What about the growth [8] of the same molecule?
A: 116%

Q: What about the growth [9] of the same molecule?
A: 117%

Q: What about the growth [10] of the same molecule?
A: 104%

Q: And the growth [11]?
A: 87%

Q: What about the growth [12] of the same molecule?
A: 106%

Q: What about the growth [13] of the same molecule?
A: 110%

Q: What about the growth [14] of the same molecule?
A: 113%

Q: And the growth [15]?
A: 98%

Q: What about the growth [16] of the same molecule?
A: 103%

Q: And the growth [17]?
A: 101%

Q: What about the growth [18] of the same molecule?
A: 99.8%
